Only some compounds are listed: those with a hit (about 7.3% of all), similar ones and a draw of the others.
KinaseGlo FLuc – counter-screen: inhibitors of Kinase-Glo firefly luciferase; Potency, µM (doses to about 38.3 µM), most hits filed as inhibitors; 200,000 compounds, 0.28% hits; Kinase-Glo luciferase, ATP luminescence, 8 min; also: nearly all actives have a fitted effect of over 60% in size
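Compounds were added to a substrate mix at pH 7.2 (50 mM imidazole, 10 uM ATP, within the enzyme's linear range), followed by Kinase-Glo detection reagent; luminescence was measured after 8 minutes at ambient temperature.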
Rab9 prom act – activators of Rab9 promoter. Huh7 Rab9 promoter-luciferase reporter, luminescence, 24 h. Potency, µM (doses to about 9.22 µM), most hits filed as activators. 320,000 compounds, 2.8% hits. AID 485297; also: nearly all actives have a fitted effect of over 60% in size
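Using Huh7 cells stably transfected with Rab9 promoter–luciferase, compounds were incubated 24 h at 37 °C, 5% CO2; luciferase luminescence was read 10 min after reagent addition.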
SMN2 splice up – increases expression of the SMN2 splice variant; HEK293 SMN2-luciferase splicing reporter, luminescence, 30-36 h; 210,000 compounds, 2.8% hits; Potency, µM (titrated, usually from 46.1 µM), usual class: activators; AID 1458; also: nearly all actives have a fitted effect of over 55% in size
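qHTS luciferase splicing reporter: luminescence rises when SMN2 exon 7 is included in transfected HEK293 cells. Compound exposure lasted 30-36 h at 37C, with 4.5 mM final sodium butyrate as control, followed by a ONE-Glo read.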
FLuc counter – inhibits or activates purified firefly luciferase, miR-21 counter-screen | P08659 | purified FLuc, Km substrates, luminescence inhibition | Potency, µM (top dose mostly 57.5 µM), actives largely listed as inhibitors | 360,000 compounds, 6.9% hits | AID 588342; also: nearly all actives have a fitted effect of over 55% in size
Target sequence (P08659 whole entry, looked up): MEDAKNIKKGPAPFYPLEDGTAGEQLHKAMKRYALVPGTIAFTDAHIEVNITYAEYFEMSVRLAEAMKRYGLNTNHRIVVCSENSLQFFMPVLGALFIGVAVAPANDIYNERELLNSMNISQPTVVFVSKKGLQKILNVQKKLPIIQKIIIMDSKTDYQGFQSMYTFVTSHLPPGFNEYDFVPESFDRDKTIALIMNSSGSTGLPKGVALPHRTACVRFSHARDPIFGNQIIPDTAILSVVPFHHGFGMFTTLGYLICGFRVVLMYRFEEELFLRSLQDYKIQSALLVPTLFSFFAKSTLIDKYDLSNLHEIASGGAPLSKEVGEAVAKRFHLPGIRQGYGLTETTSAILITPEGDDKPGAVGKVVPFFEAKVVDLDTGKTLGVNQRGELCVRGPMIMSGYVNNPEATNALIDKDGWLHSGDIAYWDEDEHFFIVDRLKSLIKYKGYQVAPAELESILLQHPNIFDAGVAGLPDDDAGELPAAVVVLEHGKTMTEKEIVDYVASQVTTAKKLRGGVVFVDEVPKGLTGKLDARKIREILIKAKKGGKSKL
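Purified P. pyralis luciferase, 10 nM final, with Km-level 10 uM D-luciferin and 10 uM ATP in 50 mM Tris acetate pH 7.5, 10 mM Mg acetate, 0.01% Tween-20, 0.05% BSA; 6-point qHTS titration about 60 µM downward; luminescence read.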
NPC1 prom act – activates the NPC1 promoter | 320,000 compounds, 2.4% hits | Potency, µM (titrated, usually from 9.22 µM), actives largely listed as activators | AID 485313 | Huh7 NPC1 promoter luciferase reporter, 24 h; also: nearly all actives have a fitted effect of over 60% in size
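Readout is luciferase luminescence, reflecting NPC1 promoter activation in stably transfected Huh7 cells after 24 h compound exposure at 37 °C in reduced-serum medium with 10% FBS.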
A number is an active result; i = inactive; ? = inconclusive; nt = no result shown; [ ] = dose if it differs, or a comment. Calls follow the shape of the dose curve; as a rule, active = well fitted curve in the direction sought with a large enough effect; inconclusive = small, poorly fitted or top-dose-only effect, or another doubt; inactive = no such curve, though single readings can be large; an effect the other way counts as inactive or inconclusive.

SMILES | KinaseGlo FLuc | Rab9 prom act | SMN2 splice up | FLuc counter | NPC1 prom act
COc1cc(OC)cc(C(=O)NC(=S)Nc2ccc3c4c(cccc24)CC3)c1 | i | i | i | i | i
COc1ccc(-n2sc3ccc(F)cc3c2=O)cc1 | nt | 3.55µM | nt | ? | ?
O=C(Nc1cc(F)ccc1F)N1CCC(CN2CCOCC2)CC1 | nt | nt | nt | i | nt
COc1ccc(/C(N)=N/OC(=O)c2ccco2)cc1OC | i | ? | 11µM | ? | ?
CCOc1ccc(CCNC(=O)c2cc3c(=O)n(CC)c4ccccc4c3s2)cc1OCC | nt | nt | i | i | nt
O=C1CN(C(=O)c2ccc(S(=O)(=O)N3CCCC3)cc2)C(c2ccccc2)c2cc(Br)ccc2N1 (stereo not given) | nt | nt | i | i | nt
O=c1cc(Cl)[nH]c(=O)n1CCNc1ncc(C(F)(F)F)cc1Cl | i | 3.2µM | ? | 13µM | ?
Cc1c(CC(=O)NCC(=O)O)c(=O)oc2cc3oc4c(c3cc12)CCCC4 | nt | i[1.84 µM] | nt | 15µM | i
N/C(=N\OC(=O)CSc1ccccc1)c1ccccn1 | nt | i | nt | 13µM | i
CCc1c(C)sc(NC(=O)c2cc3nc(-c4ccc(OC)cc4)cc(C(F)(F)F)n3n2)c1C(=O)OC | nt | nt | i | i | nt
COc1cccc(-n2cc(C(=O)OCc3ccc(F)c(F)c3)c3ccccc3c2=O)c1 | nt | nt | nt | i | nt
Cc1ccc(CSc2nc3cccnc3n2Cc2ccc(C(=O)NCc3ccco3)cc2)cc1 | nt | nt | nt | 0.601µM | nt
O=C(Cn1c(=O)n(Cc2ccc3c(c2)OCO3)c(=O)c2ccc(C(=O)NC3CCCCC3)cc21)Nc1ccccc1F | nt | nt | i | i | nt
CCOC(=O)C1CCCN(c2ncnc3c2cnn3-c2ccc(Cl)cc2)C1 (stereo not given) | i | ? | i | 12µM | ?
O=C(COC(=O)c1cccnc1)c1ccc(Cl)cc1 | i | i | i | 11µM | i
CCOc1ccccc1NC(=O)COc1ccc(S(=O)(=O)NC2CCCCC2)cc1 | nt | nt | i | 8.5µM | nt
O=c1[nH]nc(-c2ccc(F)cc2)cc1-c1ccccc1 | nt | i | nt | i | i
Cc1nc(-c2ccccc2)nc2[nH]c(-c3ccccc3)cc(=O)c12 | i | i | i | i | i
CCc1ccc(OCc2cc(=O)n3c4c(sc3n2)CCCC4)cc1 | nt | nt | i | ? | nt
Cc1ccc(/C(N)=N/OC(=O)c2ccc(Cl)cc2Cl)cc1 | i | 2.5µM | 11µM | 1.1µM | 3.2µM
COc1ccc(-c2noc(COc3cc(C)c(Br)c(C)c3)n2)cc1OC | nt | nt | i | i | nt
O=C1C=CC(=O)c2c(O)c(Cl)c(Cl)c(O)c21 | i | nt | i | nt | nt
Cc1cccc(NC(=O)CN2C(=O)C3(SCC(=O)N3c3ccccc3)c3ccccc32)c1 (stereo not given) | nt | nt | nt | i | nt
CCCS(=O)(=O)NCc1cn2cccc(C)c2n1 | i | i | i | i | i
COC(=O)c1c(C)[nH]c(O)c1C=Nc1ccc(C#N)cc1 | i | i | ? | i | i
SMILES | KinaseGlo FLuc | Rab9 prom act | SMN2 splice up | FLuc counter | NPC1 prom act
Cn1cc(/C=N/Nc2ccccc2)c2ccccc21 | i | ? | ? | 13.5µM | i
CO/N=C/CC(=O)c1ccc(-c2ccccc2)cc1 | i | i | i | ? | i
CCOc1ccc(C(=O)O/N=C(\N)c2ccccn2)cc1OCC | nt | 2.51µM | nt | 12µM | 1.26µM
O=C(/C=C/c1ccc2c(c1)OCO2)c1ccco1 | i | ? | i | 2.1µM | i
C/C(=C\C(=O)c1ccc(C)o1)Nc1ccc2c(c1)OCO2 | i | 2.2µM | i | 4.8µM | 2.8µM
COc1cnc(-c2cccc(C(F)(F)F)c2)[nH]c1=O | i | i | nt | i | i
CCc1ccc(NS(=O)(=O)c2[nH]ncc2C(=O)OC)cc1 | nt | nt | i | i | nt
CCOCCCNc1nc2ccccc2[nH]1 | i | i | i | i | i
CN(C)c1ccc(NC(=O)CCn2c(=S)oc3ccccc32)cc1 | i | i | i | 4.26µM | i
Clc1cccc(-n2ncc3c(NC4CCCCCC4)ncnc32)c1 | nt | nt | nt | 6.01µM | nt
COC(=O)c1ccc(N/C(C)=C/C(=O)c2ccc(C)o2)cc1 | i | i | i | 12µM | i
Cn1ccsc1=NC(=O)c1ccc(OC(F)(F)F)cc1 | nt | 4.47µM | nt | 9.53µM | ?
Cc1ccc(Cn2cccc(NC(=O)NCc3ccccc3)c2=O)cc1 | i | i | i | ? | i
Cc1c(/C=C/C(=O)c2ccc(O)cc2)cnn1C | i | ? | ? | 11µM | ?
O=C(CSc1nc2ccccc2s1)N1CCCCC1 | i | 3.55µM | 20µM | 23.9µM | 2.82µM
O=C(Nc1ccc2c(c1)CCC2)c1cccc(F)c1 | i | 1.4µM | 11µM | 5.4µM | 3.2µM
NC(=S)N=Nc1ccc(NN=C(N)N)cc1 | nt | i | nt | 21µM | i
COC(=O)c1ccc(NC(=O)Nc2ccccc2C)cc1 | i | ? | i | 4.8µM | ?
Cc1ccc2nc(NC(=O)CCNS(=O)(=O)c3cccs3)sc2c1 | i | i | i | 12µM | i
CC(=O)COc1cccc2ccc(/C=C/c3ccc(Br)s3)nc12 | nt | ? | nt | 19µM | ?
COc1ccc(NC(=O)c2ccc(C)cc2)cc1 | nt | 0.45µM | nt | 2.7µM | 0.4µM
O=C(N/N=C/c1ccc(O)c(Br)c1)c1cc2c(ccc3ccccc32)o1 | nt | i | nt | ? | i
COc1cccc(Cn2cccc(NC(=O)Nc3ccccc3C)c2=O)c1 | i | i | nt | i | i
CC1CN(C(=O)c2cccc(COc3ccccc3Cl)c2)CC(C)O1 (stereo not given) | i | ? | 11µM | 15µM | 3.5µM
COc1cccc(-c2noc(-c3ccc(Br)o3)n2)c1 | i | 1.4µM | 22µM | 3µM | 2.5µM
SMILES | KinaseGlo FLuc | Rab9 prom act | SMN2 splice up | FLuc counter | NPC1 prom act
Cc1cc(C)cc(NC(=O)COC(=O)CCCNC(=O)c2ccc(Cl)cc2)c1 | i | i | i | 12µM | i
COc1ccc(NC(=O)c2onc(C)c2Cl)cc1 | nt | 3.2µM | nt | 15µM | 3.5µM
COCc1ccc(C(=O)N(C)CC2CCCN(CCc3ccc(Cl)cc3)C2)o1 (stereo not given) | nt | i | nt | i | i
CCOc1ccc(NC(=O)c2c(NC(=O)c3cccc(C)c3)sc3c2CCC3)cc1 | nt | nt | i | i | nt
Cc1c(C(=O)Nc2ccncc2)oc2ccccc12 | i | i | i | 19µM | i
COc1ccc(NC(c2ccc(F)cc2)c2nnc(-c3ccccc3Cl)o2)cc1Cl (stereo not given) | nt | nt | i | i | nt
CNc1c([N+](=O)[O-])cnn1-c1ccc(Cl)cc1Cl | i | i | i | i | i
COc1cccc(CNC(=O)c2nn(-c3ccccc3Cl)nc2CO)c1 | nt | nt | i | i | nt
CCC(=O)c1ccc(N2CCN(C(=O)c3ccccc3F)CC2)c(F)c1 | i | i | i | i | i
CCOC(=O)C1=C(COC(=O)/C=C/c2ccccc2Cl)NC(=O)NC1C (stereo not given) | nt | i | nt | 27µM | i
O=C(CCC1CCCC1)NNC(=O)c1cc2ccccc2cc1O | nt | i | nt | i | i
O=C(Cn1cnc2nc3c(cc2c1=O)CCCC3)Nc1ccc(F)cc1Cl | nt | nt | nt | i | nt
COc1cc(C(=O)Nc2cccc(-c3nc4ncccc4o3)c2C)cc(OC)c1OC | i | i | i | i | i
Cc1sc2ncnc(NCC(O)c3ccccc3)c2c1C (stereo not given) | nt | i | nt | 19µM | i
COc1ccc(C(=O)Nc2ccc(OCC(=O)N3CCOCC3)cc2)c(OC)c1OC | nt | i | nt | 13µM | i

Screens (PubChem BioAssay)
